From PubChem BioAssay (NCI) come the findings set out here.

The panel holds about 79,000 compounds, 15% with a hit somewhere; the sample as a whole holds those more often. A number with no mark means an inactive call. Activity calls are given as the source filed them. Cut-off read from the data, not from the text of the source: active = growth inhibition above about 70%; inactive = the rest.

A short description of the assay: NCI Yeast Anticancer Drug Screen. Data for the bub3 strain (AID 167). The settings on record: S. cerevisiae bub3 mutant strain, at 5.0 µM (retest, dose inferred, filed as 0.5), stronger effect = higher value. A digest of the protocol: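 Growth of a checkpoint-deficient yeast mutant is measured after compound exposure. Values represent inhibition relative to vehicle.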
In the case of `CCCc1cc(C(=O)OCC)cc(CCC)c1O`, the growth inhibition was 31%.
Under `CC(C)[N+]([O-])(CCCNc1c2ccccc2nc2cccc([N+](=O)[O-])c12)C(C)C` stands -2%; under `COc1cc2c3c(cccc3c1)C(=O)N(CCN(C)C)C2=O`, 21%.
With `NC(=O)NN=C(CS)CS`, the growth inhibition is -3%.
Under `Cc1ccc(NC(=O)/C(Cl)=C(\Cl)C(=O)O)cc1C` stands 21%; under `CCN(CC)CC[n+]1ccc2c(C)c3[nH]c4ccc(O)cc4c3c(C)c2c1`, 8%.
On to `CC(CC(C)(C)[N+](C)(C)C)[N+](C)(C)C` (centres undefined), for which the growth inhibition was 67%.
For `COc1ccc(OC)c2cc3ccccc3cc12`, the growth inhibition is 36%.
Turning to `Nc1ncncc1C(C1=C(O)COC1=O)C1=C(O)COC1=O`, the growth inhibition was 1%.
To `CSC1=NNC(SC)=NN1` belongs 45%; to `Cc1c(Cl)ccc2c1S(=O)(=O)c1cccc(Cl)c1-2`, 18%; to `[O-][n+]1c2ccc(O)cc2nc2ccc(Cl)cc21`, -7%.
To `COc1ccc2ccc3ccccc3c2c1C=O` belongs 5%; to `Nc1ccc2c(c1)C(=O)c1cccc(N)c1C2=O`, 6%.
Consider `O=C(c1ccc(Cl)cc1Cl)C(Cl)Cl`, for which the growth inhibition was -4%.
Consider `COc1cc(C(=O)/C=C/c2ccccc2O)ccc1O`, for which the growth inhibition was 76% (active).
Under `O=Cc1cccc2ccc3ccccc3c12` stands -54%; under `O=C(Nc1ccc(Cl)cc1)OCC#CCCl`, 4%.
To `Cn1ccnc1Oc1ccc(Cl)cc1` belongs -65%.
Under `c1ccc2c(c1)C(=NCCCN1CCCCCC1)c1cccn1-2` stands 6%; under `C/C(=N\O)C1CC2C=C(C#N)C1N(Cc1ccccc1)C2` (centres undefined), -3%; under `O=[N+]([O-])C(=C(Sc1ccccc1)Sc1ccccc1)C(Cl)=C(Cl)Cl`, -1%.
`CCCCCCCCCC/C=C\C(=O)O`: the growth inhibition was -7%.
Regarding `COc1ccc(N=C2C(=O)Nc3ccc(Br)cc32)cc1`, the growth inhibition was 32%.
Under `COc1ccccc1C(=O)OCC1CCCN2CCCCC12` (centres undefined) stands 7%.
Under `CC(C)(Br)C(=O)/C=C/c1ccc(Cl)c(Cl)c1` stands 7%.
Under `Nc1ccccc1CC(O)C(=O)O` (centres undefined) stands -17%.
`CC(=O)N/N=C/C(C)(C)C(C)(C)/C=N/NC(C)=O`: the growth inhibition was 0%.
As for `CN(C)c1nc2sc3c(c2c(=O)o1)CCCC3`, the growth inhibition is 39%.
Under `CC(C)OC(=O)Oc1ccccc1OC(=O)OC(C)C` stands 15%.
Turning to `Cc1ccc(N)c(S)c1`, the growth inhibition is 15%.
For `O=C(O)c1ccccc1NC(=S)c1ccccc1`, the growth inhibition is 16%.
On to `COC(=O)c1ccc(NCC2=CC(=O)C=CC2=O)cc1O`, for which the growth inhibition was 66%.
Under `NC(N)=N/N=C\c1c2ccccc2cc2ccccc12` stands 3%; under `COC(=O)CSSCc1ccc([N+](=O)[O-])cc1`, 43%.
For `CCS(=O)(=O)c1ccc(/C=C/C=N/NC(=S)NCC(C)C)cc1`, the growth inhibition was -12%.
In the case of `N#CC(C(=O)Nc1ccccc1)C1=C(Cl)C(=O)c2ccccc2C1=O` (centres undefined), the growth inhibition is 62%.
As to `C[C@H](CCC(=O)NN)[C@H]1CC[C@H]2[C@@H]3CC[C@@H]4C[C@H](O)CC[C@]4(C)[C@H]3CC[C@]12C`, the growth inhibition is -18%.
To `CC[n+]1ccc2c(C)c3[nH]c4ccc(O)cc4c3c(C)c2c1` belongs -8%.
